In general, viability refers to a read-out of living cells in per cent, often relative to untreated cells. The inhibition is the change of the read-out against control, counted positive when it falls.

Inconclusive results are not listed. Activity calls are given as the source filed them. Cut-off read from the data, not from the text of the source, unless noted: active = inhibition above about 30%; inactive = the rest.

The values that follow come from PubChem BioAssay.

Test [1] can be described thus: Her2 expression decrease, cell viability multiplex – SKBR3 breast tumor cells, AlphaScreen, ATP viability, primary screen (AID 461;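 active = Her2 level under about 52% in both replicate screens, with viability over 70% of control, limit read from the data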;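 for Her2 level: lower value means less Her2 protein in the cells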;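 for viability: percent of carrier control wells set as 100% viability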). The note with it: SKBR3 Her2 protein level, 18-24 h, measured here: SKBR3 viability, ATP luminescence, at 10 µM. (In general: Bead proximity is the source of the signal in Alpha formats.)
Test [2] has as its target Receptor tyrosine-protein kinase erbB-2 (Homo sapiens) (UniProt P04626). The test is described as above. As to conditions: 18-24 h, at 10 µM, stronger effect = lower value.
A short description of test [3]: reduced viability of SK-BR-3 breast cancer cells – cell-based, 24 h, human, pilot screen (AID 572;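 active = viability at or below 10% of carrier control in both of two separate runs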;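 note: compound exposure lasted between 18 and 24 h rather than exactly 24 h; 100% = carrier-treated control wells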). As to conditions: SK-BR-3 viability, CellTiter-Glo luminescence, at 10 µM, stronger effect = lower value.
The nature of test [4]: HUVEC growth inhibition – cell-based, human, primary screen (AID 575;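 active = viability at or below 30% in both replicate assays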;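 note: 100% = median of untreated cell wells with 0.1% DMSO on each plate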). As to conditions: HUVEC proliferation, CellTiter-Glo luminescence, 72 h; at 10 µM; stronger effect = lower value.
A short description of test [5]: H69AR cell proliferation blockers – human, duplicate replicates, primary screen (AID 580;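 active = viability at or under a set limit in both replicates, limit being median viability minus 3 SD, cut at about 48% in these data, passing the limit was not always enough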;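 note: 100% = mean luminescence of untreated wells and 0% = no signal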). The note with it: H69AR lung tumor cells viability, ATP luminescence, 72 h; at 10 µM; stronger effect = lower value.
Test [6] is described as follows: MRP1 drug-resistance reversers in H69AR cells – cell-based, doxorubicin co-treatment, pilot screen (AID 601;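 active = viability loss from added drug above about 55%, and viability with drug at most 40%, in both replicates, limit read from the data, passing the limit was not always enough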). As to conditions: CellTiter-Glo, 72 h, at 10 µM; for differential viability (reversal): stronger effect = higher value. (ATP-based viability assays read luminescence as a measure of living cells.)
Test [7] can be described thus: yeast transport mutant growth inhibition pilot in 384-well plates, post-Golgi transport modulator project (AID 636; in the data active = inhibition above about 31%). The note with it: absorbance 615 nm, about 18 h, stronger effect = higher value.
Test [8] is described as follows: growth suppression of yeast trafficking mutant, preliminary HTS, modulators of trafficking downstream of Golgi apparatus project, 1536-format plate, OD 615 nm (AID 637). The note with it: yeast transport mutant growth, absorbance 615 nm, 18 h; stronger effect = higher value.
A short description of test [9]: S. cerevisiae growth inhibition in permissive medium (OD615), pilot counter-assay for S. cerevisiae lifespan shortening project, permissive growth control (AID 705;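 active = growth inhibition above 25% in both replicates, a cutoff set 3 SD above the mean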). The note with it: OD615, 24 h, at 10 µM, stronger effect = higher value.
Test [10] can be described thus: S. cerevisiae growth inhibition in restrictive medium, OD615, pilot screen, restrictive growth control, yeast lifespan reduction project (AID 706;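 active = growth inhibition above a set limit, 3 SD over mean compound inhibition, in both replicates, cut at about 43% in these data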;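 note: modified DeaD lifespan yeast strain shifted to restrictive glucose medium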). The note with it: OD615, 48 h, at 10 µM, stronger effect = higher value.
The nature of test [11]: doxorubicin toxicity protection in MRP-1 cells – H69AR cells, CellTiter-Glo, duplicate, MRP-1 activator project, pilot screen (AID 807;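 active = viability increase at or above a cutoff of the median across tested compounds plus 3 SD, cut at about 8.5% in these data, passing the limit was not always enough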;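 note: compound pretreatment 18-22 h then 72 h combined with doxorubicin; 0% = doxorubicin alone and 100% = vehicle without doxorubicin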). The note with it: H69AR viability with doxorubicin, CellTiter-Glo luminescence; at 10 µM; stronger effect = higher value.
A short description of test [12]: viability of HCT116 without oncogenic beta-catenin – human colon tumor cells, pilot screen (AID 823;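 active = cell viability at or below a set limit in both duplicate runs, the limit being the all-compound median minus 4 SD, cut at about 23% in these data, passing the limit was not always enough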;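 note: 0% = wells killed by 20 µM Hyamine and 100% = untreated DMSO cell wells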). As to conditions: HCT116 beta-catenin knockout viability, CellTiter-Glo, 60 h; at 10 µM; stronger effect = lower value.
Test [13] is described as follows: viability of PTEN-null HCT116 cells – cell-based, HCT116 clonal line, CellTiter-Glo, pilot screen (AID 824;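 active = viability at or below 27.92% in each of two runs, the all-compound median minus 4 SD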;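 note: 0% = 20 µM Hyamine control and 100% = vehicle cell control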). The note with it: HCT116 PTEN-deleted viability, 60 h, at 10 µM, stronger effect = lower value.
Test [14] in a line: RAM pathway blockade in budding yeast – dse1pr::URA3 reporter, 5-FOA selection, pilot screen (AID 869;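 active = inhibition over a set limit, the all-compound mean plus 3 SD, in both replicate runs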;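 note: 0% = DMSO wells with no growth and 100% = 10 µM 1-NA-PP1 with full growth; RAM network block rescues cells from 5-FOA so hits raise OD615 growth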). As to conditions: S. cerevisiae dse1pr::URA3 5-FOA growth, OD615, 2 d; at 10 µM; stronger effect = higher value; strain carries analog-sensitive mutant Cbk1 kinase.
Test [15] in a line: RAM signaling pathway blockade in yeast – S. cerevisiae, Pdr1DBD-CYC8 efflux-inhibited sensitized strain, primary screen (AID 1298;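 active = RAM network inhibition above 8.4% in each of two replicates, 3 SD over the compound average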;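 note: 0% = DMSO untreated cells without growth and 100% = 10 µM 1-NA-PP1 full growth; higher means more yeast growth rescued from 5-FOA killing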). The note with it: S. cerevisiae cbk1-as DSE1-URA3 strain, 5-FOA growth OD615, 2 d; at 50 µM; stronger effect = higher value.
The mark [16] stands for this setting: H69AR cells + 2 uM doxorubicin, measured here: viability with 2 uM doxorubicin, stronger effect = lower value.
Where [17] appears, read: H69AR cells, compound alone cytotoxicity.

Sequence of Receptor tyrosine-protein kinase erbB-2 (Homo sapiens) (P04626 whole entry, looked up): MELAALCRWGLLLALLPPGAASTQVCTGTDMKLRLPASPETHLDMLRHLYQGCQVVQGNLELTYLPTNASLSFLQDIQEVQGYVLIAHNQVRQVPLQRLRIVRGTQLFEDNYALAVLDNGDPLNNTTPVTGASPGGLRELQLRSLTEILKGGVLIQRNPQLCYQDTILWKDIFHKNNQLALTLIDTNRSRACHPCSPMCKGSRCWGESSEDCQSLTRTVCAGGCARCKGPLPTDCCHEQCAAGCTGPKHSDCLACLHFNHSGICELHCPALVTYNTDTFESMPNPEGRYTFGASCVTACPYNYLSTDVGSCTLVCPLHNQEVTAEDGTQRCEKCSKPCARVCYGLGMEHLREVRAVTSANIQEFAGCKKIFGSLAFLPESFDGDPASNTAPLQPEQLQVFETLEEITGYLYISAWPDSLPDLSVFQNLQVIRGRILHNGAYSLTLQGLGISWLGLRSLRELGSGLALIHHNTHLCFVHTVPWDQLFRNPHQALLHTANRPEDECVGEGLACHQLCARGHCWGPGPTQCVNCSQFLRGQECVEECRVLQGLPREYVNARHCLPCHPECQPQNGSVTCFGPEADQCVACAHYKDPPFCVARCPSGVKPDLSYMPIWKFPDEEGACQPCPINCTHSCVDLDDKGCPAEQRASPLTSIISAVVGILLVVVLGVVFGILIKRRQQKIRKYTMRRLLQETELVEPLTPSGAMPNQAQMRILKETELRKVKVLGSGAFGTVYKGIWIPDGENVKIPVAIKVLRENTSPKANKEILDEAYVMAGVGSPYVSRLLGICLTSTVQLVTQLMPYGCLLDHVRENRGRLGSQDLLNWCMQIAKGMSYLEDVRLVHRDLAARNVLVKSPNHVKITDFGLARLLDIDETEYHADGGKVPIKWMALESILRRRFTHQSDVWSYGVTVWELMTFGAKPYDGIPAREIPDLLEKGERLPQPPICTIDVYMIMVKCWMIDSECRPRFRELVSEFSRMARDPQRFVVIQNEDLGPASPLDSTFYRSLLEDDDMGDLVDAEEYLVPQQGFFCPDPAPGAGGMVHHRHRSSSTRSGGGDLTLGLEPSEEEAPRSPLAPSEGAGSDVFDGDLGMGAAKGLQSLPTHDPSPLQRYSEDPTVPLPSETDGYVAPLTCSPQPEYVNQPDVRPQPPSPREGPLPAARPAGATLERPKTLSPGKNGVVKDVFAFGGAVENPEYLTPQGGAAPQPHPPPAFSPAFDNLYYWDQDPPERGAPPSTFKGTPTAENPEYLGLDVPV

Take `Cc1c(C#N)c2ccccc2n1CC(=O)N1CCc2ccccc2C1`: the viability in test [1] is 102%; in test [3], 102% (inactive); in test [4] it was 93.5% (inactive); in [5], 94.9% (inactive); in [6] (setting [16]), 92.2%; in test [6] (setting [17]) it was 94.9%. Also, the viability was 92.9% (inactive) in test [12] and 92.7% (inactive) in test [13]. The Her2 level in [2] is 120% (inactive). For the same molecule, the differential viability (reversal) in test [6] (H69AR cells + 2 uM doxorubicin) is 2.7% (inactive). Also, the inhibition is 6.67% (inactive) in test [7], -3.17% (inactive) in test [8] and 2.05% (inactive) in test [14]. In addition, the figures for the growth inhibition in test [9] and in test [10] were -1.57% (inactive) and -2.33% (inactive), respectively. The viability increase in [11] was -3.16% (inactive). The RAM network inhibition in test [15] was 4.34% (inactive).

In the case of `COc1ccc(C2CC(c3ccco3)n3ncnc3N2)cc1` (stereo not given), the viability was 88% in test [1]; 88% (inactive) in test [3]; 93.1% (inactive) in [4]; 95.4% (inactive) in test [5]; 98.6% in [6] (setting [16]); 95.4% in [6] (setting [17]). In addition, the viability was 97.7% (inactive) in [12] and 94.6% (inactive) in test [13]. Moreover, the Her2 level in test [2] was 97% (inactive). Moreover, the differential viability (reversal) in test [6] (H69AR cells + 2 uM doxorubicin) was -3.17% (inactive). Moreover, the inhibition is -3.07% (inactive) in [7], -8.5% (inactive) in [8] and 2.36% (inactive) in test [14]. For the same molecule, the growth inhibition was -4.26% (inactive) in [9] and 1.61% (inactive) in test [10]. In test [11], the viability increase was -0.91% (inactive). Further, the RAM network inhibition in [15] was 0.32% (inactive).

In the case of `CN1CCN(Cc2nc3c(c(=O)n(C)c(=O)n3C)n2Cc2ccccc2Cl)CC1`, the viability is 80.5% in test [1]; 80.5% (inactive) in test [3]; 86.5% (inactive) in [4]; 86.9% (inactive) in test [5]; 79.8% in test [6] (setting [16]); 86.9% in test [6] (setting [17]). In addition, the viability in test [12] was 91.8% (inactive); in [13], 91.3% (inactive). Further, the Her2 level in [2] is 97.5% (inactive). Further, the differential viability (reversal) in test [6] (H69AR cells + 2 uM doxorubicin) was 7.12% (inactive). Also, the inhibition in test [7] is -5.07% (inactive); in test [8] it was -2.17% (inactive); in [14], 1.5% (inactive). The results for the growth inhibition in test [9] and in [10] were -5.17% (inactive) and -14.4% (inactive), respectively. Moreover, in test [11], the viability increase was -2.56% (inactive). For the same molecule, the RAM network inhibition in [15] is 4.45% (inactive).

Regarding `COc1ccc(S(=O)(=O)Cc2ccc(C(=O)NCCc3ccc(S(N)(=O)=O)cc3)o2)cc1`, the viability in test [1] was 94.5%; in test [3], 94.5% (inactive); in [4] it was 91.6% (inactive); in test [5] it was 91.7% (inactive); in test [6] (setting [16]), 79.6%; in [6] (setting [17]), 91.7%. In addition, the viability was 102% (inactive) in test [12] and 99.1% (inactive) in test [13]. For the same molecule, the Her2 level in test [2] was 114% (inactive). Moreover, the differential viability (reversal) in test [6] (H69AR cells + 2 uM doxorubicin) is 12.1% (inactive). In addition, the inhibition in [7] is -4.13% (inactive); in test [8], -2.67% (inactive); in test [14] it was 0.71% (inactive). The figures for the growth inhibition in test [9] and in test [10] were -0.09% (inactive) and -4.47% (inactive), respectively. Moreover, the viability increase in test [11] was 0.71% (inactive). For the same molecule, in [15], the RAM network inhibition is 0.1% (inactive).

On to `O=C(NCCOC(=O)C1COc2ccccc2O1)C1COc2ccccc2O1` (stereo not given), for which the viability in [1] was 92.5%; in [3], 92.5% (inactive); in test [4], 88.5% (inactive); in [5], 103% (inactive); in test [6] (setting [16]), 92.6%; in test [6] (setting [17]), 103%. Moreover, the viability in [12] is 102% (inactive); in test [13], 100% (inactive). Also, in [2], the Her2 level is 95% (inactive). Moreover, the differential viability (reversal) in test [6] (H69AR cells + 2 uM doxorubicin) was 10.3% (inactive). The inhibition in test [7] was -6.76% (inactive); in test [8], -2.79% (inactive); in test [14], 0.095% (inactive). Also, the growth inhibition was -7.82% (inactive) in test [9] and -1.52% (inactive) in [10]. Also, the viability increase in test [11] was 0.34% (inactive). In addition, the RAM network inhibition in [15] is 0.89% (inactive).
